# Reference: PMC12820563, “FoxP3 forms a head-to-head dimer in vivo and stabilizes its multimerization on adjacent microsatellites”
# The full ranking holds about 16,000 sequences; the median of “rpm ratio (pull-down/input)” is about 0.94, and the highest 2% start at about 1.7. Many of the other results were omitted from the sample, so the highest values are more common in it than they were.
# Molecular target: T1, MBP-FoxP1dN (Mus musculus, UniProt P58462 326-579)
# T1 sequence: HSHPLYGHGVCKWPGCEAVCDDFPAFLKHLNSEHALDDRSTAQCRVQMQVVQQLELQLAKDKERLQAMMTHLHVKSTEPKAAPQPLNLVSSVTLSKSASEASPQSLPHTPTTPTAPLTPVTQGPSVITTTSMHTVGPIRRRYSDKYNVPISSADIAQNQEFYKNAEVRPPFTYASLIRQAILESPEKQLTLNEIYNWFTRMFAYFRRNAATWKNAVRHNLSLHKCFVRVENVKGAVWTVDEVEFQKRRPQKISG
# Experiment: PD-seq (MBP pull-down with sequencing); 20 mM Tris-HCl pH 7.5, 100 mM NaCl, 1.5 mM MgCl2, 0.4 uM protein, 0.1 uM dsDNA library, 30 min, room temperature, amylose pull-down; high values mean tight binding
# Conditions: protein: recombinant; tags: His6-MBP; chain copies: 2; dsDNA, one strand shown
# Summary of the method: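 Binding is the reads-per-million enrichment of pull-down relative to input, pooled across replicates. For this, 0.4 µM His6-MBP-tagged mouse FoxP3 or FoxP1 fragment lacking the N-terminus, made in E. coli, was incubated with 0.1 µM Klenow-filled double-stranded degenerate DNA library for 30 min at room temperature in Tris pH 7.5 buffer with NaCl and MgCl2. Complexes bound to amylose resin were washed three times before proteinase K released the DNA for PCR barcoding and Illumina sequencing.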
row,Sequence,binding signal
1,GATGATTGTTCTCCCAGCTGATGAATTCTCGTCATCGAGTAAACAAATTTTCCTAATCTTTCTGTTCAAGCGCCATCTAC,0.998 RPM ratio (pull-down/input)
2,GATGATTGTTCTCCCAGCTGATGAATTCTTAATATCGAGTAAACAAATTTTCCTAATCTTTCTGTTCAAGCGCCATCTAC,1.08 RPM ratio (pull-down/input)
3,GATGATTGTTCTCCCAGCTGATGAATTGTTTATCTCGAGTAAACAAATTTTCCTAATCTTTCTGTTCAAGCGCCATCTAC,2.68 RPM ratio (pull-down/input)
4,GATGATTGTTCTCCCAGCTGATGAATTCGTTCAATCGAGTAAACAAATTTTCCTAATCTTTCTGTTCAAGCGCCATCTAC,0.909 RPM ratio (pull-down/input)
5,GATGATTGTTCTCCCAGCTGATGAATTTTTGTAATCGAGTAAACAAATTTTCCTAATCTTTCTGTTCAAGCGCCATCTAC,1.78 RPM ratio (pull-down/input)
6,GATGATTGTTCTCCCAGCTGATGAATTTTGGTTATCGAGTAAACAAATTTTCCTAATCTTTCTGTTCAAGCGCCATCTAC,1.17 RPM ratio (pull-down/input)
7,GATGATTGTTCTCCCAGCTGATGAATTCTATTACTCGAGTAAACAAATTTTCCTAATCTTTCTGTTCAAGCGCCATCTAC,0.895 RPM ratio (pull-down/input)
8,GATGATTGTTCTCCCAGCTGATGAATTGAGGTAGTCGAGTAAACAAATTTTCCTAATCTTTCTGTTCAAGCGCCATCTAC,0.86 RPM ratio (pull-down/input)
9,GATGATTGTTCTCCCAGCTGATGAATTGGTCAATTCGAGTAAACAAATTTTCCTAATCTTTCTGTTCAAGCGCCATCTAC,1.08 RPM ratio (pull-down/input)
10,GATGATTGTTCTCCCAGCTGATGAATTTATGATATCGAGTAAACAAATTTTCCTAATCTTTCTGTTCAAGCGCCATCTAC,1.33 RPM ratio (pull-down/input)
11,GATGATTGTTCTCCCAGCTGATGAATTACCCATATCGAGTAAACAAATTTTCCTAATCTTTCTGTTCAAGCGCCATCTAC,1.07 RPM ratio (pull-down/input)
12,GATGATTGTTCTCCCAGCTGATGAATTGTTTAGTTCGAGTAAACAAATTTTCCTAATCTTTCTGTTCAAGCGCCATCTAC,1.94 RPM ratio (pull-down/input)
13,GATGATTGTTCTCCCAGCTGATGAATTGTTTGATTCGAGTAAACAAATTTTCCTAATCTTTCTGTTCAAGCGCCATCTAC,1.33 RPM ratio (pull-down/input)
14,GATGATTGTTCTCCCAGCTGATGAATTATTAATTTCGAGTAAACAAATTTTCCTAATCTTTCTGTTCAAGCGCCATCTAC,1.34 RPM ratio (pull-down/input)
15,GATGATTGTTCTCCCAGCTGATGAATTGTGTACATCGAGTAAACAAATTTTCCTAATCTTTCTGTTCAAGCGCCATCTAC,2 RPM ratio (pull-down/input)
16,GATGATTGTTCTCCCAGCTGATGAATTTTACTGGTCGAGTAAACAAATTTTCCTAATCTTTCTGTTCAAGCGCCATCTAC,0.796 RPM ratio (pull-down/input)
17,GATGATTGTTCTCCCAGCTGATGAATTCGCACAATCGAGTAAACAAATTTTCCTAATCTTTCTGTTCAAGCGCCATCTAC,1.15 RPM ratio (pull-down/input)
18,GATGATTGTTCTCCCAGCTGATGAATTACAAATATCGAGTAAACAAATTTTCCTAATCTTTCTGTTCAAGCGCCATCTAC,2.21 RPM ratio (pull-down/input)

row,Sequence,binding signal
1,GATGATTGTTCTCCCAGCTGATGAATTGTGTTGATCGAGTAAACAAATTTTCCTAATCTTTCTGTTCAAGCGCCATCTAC,2.46 RPM ratio (pull-down/input)
2,GATGATTGTTCTCCCAGCTGATGAATTTGTGTGATCGAGTAAACAAATTTTCCTAATCTTTCTGTTCAAGCGCCATCTAC,1.3 RPM ratio (pull-down/input)
3,GATGATTGTTCTCCCAGCTGATGAATTTATTACTTCGAGTAAACAAATTTTCCTAATCTTTCTGTTCAAGCGCCATCTAC,1.29 RPM ratio (pull-down/input)
4,GATGATTGTTCTCCCAGCTGATGAATTAAATCAATCGAGTAAACAAATTTTCCTAATCTTTCTGTTCAAGCGCCATCTAC,1.01 RPM ratio (pull-down/input)
5,GATGATTGTTCTCCCAGCTGATGAATTATACAGTTCGAGTAAACAAATTTTCCTAATCTTTCTGTTCAAGCGCCATCTAC,1.18 RPM ratio (pull-down/input)
6,GATGATTGTTCTCCCAGCTGATGAATTTCAGTCATCGAGTAAACAAATTTTCCTAATCTTTCTGTTCAAGCGCCATCTAC,1 RPM ratio (pull-down/input)
7,GATGATTGTTCTCCCAGCTGATGAATTAAAAAGTTCGAGTAAACAAATTTTCCTAATCTTTCTGTTCAAGCGCCATCTAC,0.935 RPM ratio (pull-down/input)
8,GATGATTGTTCTCCCAGCTGATGAATTTAGATGATCGAGTAAACAAATTTTCCTAATCTTTCTGTTCAAGCGCCATCTAC,1.11 RPM ratio (pull-down/input)
9,GATGATTGTTCTCCCAGCTGATGAATTATTGTAATCGAGTAAACAAATTTTCCTAATCTTTCTGTTCAAGCGCCATCTAC,1.91 RPM ratio (pull-down/input)
10,GATGATTGTTCTCCCAGCTGATGAATTGTTGTCATCGAGTAAACAAATTTTCCTAATCTTTCTGTTCAAGCGCCATCTAC,2.36 RPM ratio (pull-down/input)
11,GATGATTGTTCTCCCAGCTGATGAATTACTATTGTCGAGTAAACAAATTTTCCTAATCTTTCTGTTCAAGCGCCATCTAC,2.38 RPM ratio (pull-down/input)
12,GATGATTGTTCTCCCAGCTGATGAATTGTTTTGGTCGAGTAAACAAATTTTCCTAATCTTTCTGTTCAAGCGCCATCTAC,2.02 RPM ratio (pull-down/input)
13,GATGATTGTTCTCCCAGCTGATGAATTGGCTATGTCGAGTAAACAAATTTTCCTAATCTTTCTGTTCAAGCGCCATCTAC,0.854 RPM ratio (pull-down/input)
14,GATGATTGTTCTCCCAGCTGATGAATTTTATGTGTCGAGTAAACAAATTTTCCTAATCTTTCTGTTCAAGCGCCATCTAC,1.13 RPM ratio (pull-down/input)
15,GATGATTGTTCTCCCAGCTGATGAATTACTATTTTCGAGTAAACAAATTTTCCTAATCTTTCTGTTCAAGCGCCATCTAC,2.29 RPM ratio (pull-down/input)
16,GATGATTGTTCTCCCAGCTGATGAATTGTATTAATCGAGTAAACAAATTTTCCTAATCTTTCTGTTCAAGCGCCATCTAC,1.24 RPM ratio (pull-down/input)
17,GATGATTGTTCTCCCAGCTGATGAATTTATTACCTCGAGTAAACAAATTTTCCTAATCTTTCTGTTCAAGCGCCATCTAC,1.2 RPM ratio (pull-down/input)
